Inconclusive results are not listed. Where a call stands in place of a potency, no number is given. Activity calls are given as the source filed them. Unless noted, calls come from the whole dose curve; as a rule, active = well fitted curve in the direction sought with a large enough effect in the repeat runs; inconclusive = weak or mixed curves; inactive = no such curve, though single readings can be large; an effect the other way counts as inactive or inconclusive.
What was measured:
[1] = qHTS assay for small molecules that induce genotoxicity in human embryonic kidney cells expressing luciferase-tagged ATAD5 (AID 651632); note: nearly all actives have a fitted effect of over 15% in size; note: potency is the fitted concentration of half-maximal effect
Method in brief: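 A rise in luciferase signal from ATAD5-tagged HEK293T cells marks genetic stress. Cells were exposed to compounds for 16 hr at 37C, 5% CO2, then luciferase was quantified after a 30 min room-temperature incubation with Amplite.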

[2] = qHTS assay for small molecule agonists of the p53 signaling pathway - cell viability (AID 651633; calls by dose curve; note: nearly all actives have a fitted effect of over 30% in size; note: potency is the fitted concentration of half-maximal effect)
Method in brief: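 p53RE-bla cells, seeded at 4,000 per well and rested 5 h at 37 C/5% CO2, received compounds in DMSO for 16 h at 37 C. CellTiter-Glo was then added, and luminescence was read after 30 min at room temperature to gauge cytotoxicity.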

[3] = qHTS assay for small molecules that induce genotoxicity in human embryonic kidney cells expressing luciferase-tagged ATAD5 - cell viability (AID 651634; calls by dose curve; note: nearly all actives have a fitted effect of over 25% in size; note: potency is the fitted concentration of half-maximal effect)
Method in brief: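 Cytotoxicity counter-readout: after 15.5 hr compound treatment at 37C, live-cell protease activity in ATAD5-luciferase HEK293T cells measured by CellTiter-Fluor fluorescence, 30 min development at 37C.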

[4] = qHTS assay for small molecule disruptors of the mitochondrial membrane potential - cell viability (AID 720634; calls by dose curve; note: nearly all actives have a fitted effect of over 20% in size; note: potency is the fitted concentration of half-maximal effect)
Method in brief: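 Cytotoxicity was quantified from ATP content by CellTiter-Glo luminescence in the same wells as the MMP dye read-out. HepG2 (2,000 cells/well) were plated overnight and exposed to compounds for 1 hr at 37 C.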

[5] = qHTS assay to test for compound auto fluorescence at 590 nm (red) in HepG2 cells (AID 720674)
Method in brief: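 Rose Bengal sodium served as the red fluorophore standard. HepG2 monolayers (overnight attachment, MEM with 10% FBS) were exposed to test compounds for 1 hr at 37 C and read at Ex 540/Em 590 nm.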

[6] = qHTS assay to test for compound auto fluorescence at 535 nm (green) in HepG2 cells (AID 720675)
[7] = qHTS assay to test for compound auto fluorescence at 460 nm (blue) in HEK293 cells (AID 720678)
Method in brief: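 HEK293, 2,000 cells/well, 10% dialyzed FBS; attach 4-5 hr 37C; pin compound or DMSO; o/n 37C/5% CO2; fluorescence 405/460 nm; triamterene-equivalent units.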

[8] = qHTS assay to test for compound auto fluorescence at 590 nm (red) in HEK293 cells (AID 720679)
Method in brief: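 Intensity at 540nm excitation and 590nm emission is reported as Rose Bengal sodium-equivalent autofluorescence. Measurements followed overnight exposure (37C, 5% CO2) of HEK293 cells, 2,000 per well, to 23 nL compound.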

[9] = qHTS assay for small molecule disruptors of the mitochondrial membrane potential (AID 720635); note: potency is the fitted concentration of half-maximal effect
Method in brief: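 HepG2 cells (2,000/well) attached overnight at 37C, then took compound for 1 hr at 37C, 5% CO2. Mito-MPS dye was added for 30 min; fluorescence was read at 490/535 nm (monomers) and 540/590 nm (aggregates).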

SMILES	Potency [1]	Potency [2]	Potency [3]	Potency [4]	Potency [5]	Potency [6]	Potency [7]	Potency [8]	Potency [9]
CO/N=C(\C(=O)N[C@@H]1C(=O)N2C(C(=O)O)=C(CSc3nnnn3C)CS[C@H]12)c1csc(N)n1	inactive	inactive	inactive	inactive	inactive	inactive	inactive	inactive	
CCC(=O)O[C@]1(C(=O)CCl)[C@@H](C)C[C@H]2[C@@H]3C[C@H](F)C4=CC(=O)C=C[C@]4(C)[C@@]3(F)[C@@H](O)C[C@@]21C	inactive	inactive	inactive		inactive	inactive	inactive	inactive	11.9 µM (active)
CN(C)CC/C=C1/c2ccccc2CSc2ccccc21	inactive	inactive	inactive	inactive	inactive		inactive	inactive	
CCSc1ccc2c(c1)N(CCCN1CCN(C)CC1)c1ccccc1S2	inactive	inactive	inactive	inactive	inactive	inactive	inactive	inactive	
S=C1SCN(Cc2ccccc2)CN1Cc1ccccc1	inactive	inactive	inactive	inactive	inactive	inactive	inactive	inactive	
CCN(CC)CCOc1ccccc1OC	inactive	inactive	inactive	inactive	inactive	inactive	inactive	inactive	
[O]=[Bi][O]C(=O)[O][Bi]=[O]	inactive	inactive	inactive	inactive	inactive	inactive	inactive	inactive	
COC(=O)CC[C@H](N)C(=O)O	inactive	inactive	inactive	inactive	inactive	inactive	inactive	inactive	
O=C(OCc1ccccc1)c1cccnc1	inactive	inactive	inactive		inactive	inactive	inactive	inactive	23.7 µM (active)
C[C@H]1[C@@H](OC(=O)CCC(=O)O)O[C@@H]2OC3(C)CC[C@H]4[C@H](C)CC[C@@H]1[C@@]24OO3	inactive	inactive	2.37 µM (active)	inactive	inactive	inactive	inactive	inactive	
CN1CCC(CN2c3ccccc3Sc3ccccc32)C1 (centres undefined)	inactive	inactive	inactive	inactive	inactive	inactive	inactive	inactive	
CC(CC(c1ccccc1)c1ccccc1)NC(C)(C)C (centres undefined)	inactive	inactive	inactive	inactive	inactive	inactive	inactive	inactive	
CCN(CC)CCOc1ccc2nc(N(C)C)sc2c1	inactive	inactive	inactive	inactive	inactive	inactive	inactive	inactive	
CCCCCCCCCCCC(=O)N(CCO)CCO	inactive	inactive	inactive	inactive	inactive	inactive	inactive	inactive	
CCN(CC)CCC(=O)N1c2ccccc2Sc2ccc(C(F)(F)F)cc21	inactive	inactive	inactive	inactive	inactive	inactive	inactive	inactive	
O=C(COc1ccc(Cl)cc1)OCCNC12CC3CC(CC(C3)C1)C2	inactive	inactive	inactive		inactive	inactive	inactive		inactive
CCOC(=O)c1c[nH]c2cc(OCC(C)C)c(OCC(C)C)cc2c1=O	inactive	inactive	inactive		inactive	inactive	inactive	inactive	inactive
O=C(NNCNNC(=O)c1ccncc1)c1ccncc1	inactive	inactive	inactive	inactive	inactive	inactive	inactive	inactive	
NNc1nnc(Cc2ccncc2)c2ccccc12	inactive	inactive	inactive	inactive	inactive	inactive	inactive	inactive	
C=C(NC(=O)C(=C)NC(=O)c1csc(C2=N[C@@H]3c4csc(n4)[C@H]4NC(=O)c5csc(n5)[C@H]([C@](C)(O)[C@@H](C)O)NC(=O)[C@H]5CSC(=N5)C(=CC)NC(=O)C([C@@H](C)O)NC(=O)c5csc(n5)[C@]3(CC2)NC(=O)[C@H](C)NC(=O)C(=C)NC(=O)[C@H](C)NC(=O)C([C@@H](C)CC)NC2C=Cc3c([C@H](C)O)cc(nc3C2O)C(=O)O[C@@H]4C)n1)C(N)=O (some centres undefined)	11.4 µM (active)	inactive	inactive	inactive	inactive	inactive	inactive	inactive	
O=C(OC1C[C@@H]2CC3C[C@H](C1)N2CC3=O)c1c[nH]c2ccccc12 (some centres undefined)	inactive	inactive	inactive	inactive	inactive	inactive	inactive	inactive	
CN1CCc2c(c3ccccc3n2Cc2ccccc2)C1	inactive	inactive	inactive	inactive	inactive	inactive	inactive	inactive	

SMILES	Potency [1]	Potency [2]	Potency [3]	Potency [4]	Potency [5]	Potency [6]	Potency [7]	Potency [8]	Potency [9]
CC(C)(C)NCC(O)c1ccc(O)c(CO)n1 (centres undefined)	inactive	inactive	inactive	inactive	inactive	inactive	inactive	inactive	
CC(=O)N=c1sc(S(N)(=O)=O)nn1C	inactive	inactive	inactive	inactive	inactive	inactive	inactive	inactive	
O=C(NOC[C@H](O)CO)c1ccc(F)c(F)c1Nc1ccc(I)cc1F	inactive	inactive	inactive	inactive	inactive	inactive	inactive	inactive	
CC#CCC(C)[C@H](O)/C=C/[C@@H]1[C@H]2c3cccc(CCCC(=O)O)c3O[C@H]2C[C@H]1O (some centres undefined)	inactive	inactive	inactive	inactive	inactive	inactive	inactive	inactive	
COc1cc(Br)c(C[N+]2(CCOCCC3CCC4CC3C4(C)C)CCOCC2)cc1OC (centres undefined)	inactive	inactive	inactive	inactive	inactive	inactive	inactive	inactive	
COc1ccc(C2(C#N)CCC(C(=O)O)CC2)cc1OC1CCCC1 (centres undefined)	inactive	inactive	inactive	inactive	inactive	inactive	inactive	inactive	
S=C=Nc1ccc(N=C=S)cc1	inactive	inactive	inactive	inactive	inactive	inactive	inactive	inactive	
C[C@@H]1C[C@H]2C3C[C@H](F)C4=CC(=O)C=CC4(C)[C@@]3(F)[C@@H](O)CC2(C)[C@@]1(O)C(=O)COC(=O)C(C)(C)C (some centres undefined)	inactive	inactive	inactive	inactive	inactive		inactive	inactive	
CCC(=O)OCC(=O)[C@@]1(OC(=O)CC)[C@@H](C)C[C@H]2[C@@H]3CCC4=CC(=O)C=C[C@]4(C)[C@@]3(Cl)[C@@H](O)C[C@@]21C	inactive	inactive		inactive	inactive	inactive	inactive	inactive	21.1 µM (active)
O=C(CCCN1CCC(n2c(=S)[nH]c3ccccc32)CC1)c1ccc(F)cc1	inactive	inactive		inactive	inactive	inactive	inactive	inactive	inactive
Cc1cc(C(=O)NNCc2ccccc2)no1	inactive	inactive		inactive	inactive	inactive	inactive	inactive	
C/C1=C2N=C(/C=C3N=C(/C(C)=C4\[N-][C@@](C)([C@@H]5N=C1[C@](C)(CCC(=O)NCC(C)OP(=O)(O)O[C@H]1[C@@H](O)[C@@H](n6cnc7cc(C)c(C)cc76)O[C@@H]1CO)[C@H]5CC(N)=O)[C@@](C)(CC(N)=O)[C@@H]4CCC(N)=O)[C@@](C)(CC(N)=O)[C@@H]\3CCC(N)=O)C(C)(C)[C@@H]/2CCC(N)=O.CC(=O)O.[Co] (some centres undefined)	inactive	inactive		inactive	inactive	inactive	inactive	inactive	
C=CC[C@@H]1/C=C(\C)C[C@H](C)C[C@H](OC)[C@H]2O[C@@](O)(C(=O)C(=O)N3CCCC[C@H]3C(=O)O[C@H](/C(C)=C/[C@@H]3CC[C@@H](O)[C@H](OC)C3)[C@H](C)[C@@H](O)CC1=O)[C@H](C)C[C@@H]2OC	inactive	26.6 µM (active)		inactive	inactive	inactive	inactive	inactive	
O=C(Nc1ccc(Br)cc1)c1cc(Br)c(Br)s1	inactive	29.8 µM (active)		3.35 µM (active)	inactive	inactive	inactive	inactive	0.668 µM (active)
CO[C@H]1C[C@H](O[C@H]2[C@H](C)O[C@@H](O[C@@H]3/C(C)=C/C[C@@H]4C[C@@H](C[C@]5(C=C[C@H](C)[C@@H](C6CCCCC6)O5)O4)OC(=O)[C@@H]4C=C(C)[C@@H](O)[C@H]5OC/C(=C\C=C\[C@@H]3C)[C@]54O)C[C@@H]2OC)O[C@@H](C)[C@@H]1O	inactive	6.68 µM (active)	13.3 µM (active)		inactive	inactive	inactive	inactive	11.9 µM (active)
CN[C@H]1CCc2cc(OC)c(OC)c(OC)c2-c2ccc(OC)c(=O)cc21	0.237 µM (active)	inactive		inactive	inactive	inactive	inactive		0.335 µM (active)
CCCCC(=O)N(Cc1ccc(-c2ccccc2-c2nn[nH]n2)cc1)[C@@H](C(=O)O)C(C)C	inactive	inactive	inactive		inactive	inactive	inactive	inactive	
CC(C)CCC[C@@H](C)[C@H]1CC(=O)C2=C3CC[C@H]4C[C@@H](O)CC[C@]4(C)[C@H]3CC[C@@]21C	inactive	inactive		inactive	inactive	inactive	inactive	inactive	
CN(C)c1ccc(C(=C2C=CC(=[N+](C)C)C=C2)c2c(O)c(S(=O)(=O)[O-])cc3cc(S(=O)(=O)O)ccc23)cc1	inactive	inactive		inactive	inactive	inactive	inactive	inactive	
N#CC(c1ccc(Cl)cc1)c1c(Cl)cc(-n2ncc(=O)[nH]c2=O)cc1Cl (centres undefined)	inactive	23.7 µM (active)		inactive	inactive	inactive	inactive	inactive	8.41 µM (active)
CC(C)CCCC(C)NC(C)C (centres undefined)	inactive	inactive	inactive		inactive	inactive	inactive	inactive	inactive

From PubChem BioAssay (Tox21)
